Inconclusive results are not listed. Entries that show only a call come without a potency. Activity calls are given as the source filed them. Calls come from the whole dose curve; as a rule, active = well fitted activation curve with a large enough effect; inconclusive = small, poorly fitted or top-dose-only effect; inactive = flat fitted curve, though single readings scatter.
Test: Primary redox qHTS assay for identification of artifact compounds. (AID 1845223)
Settings: Amplex Red/HRP redox cycling with DTT, fluorescence; series mostly up to 53.8 µM
In short: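 Amplex Red (25 uM) and HRP (250 mU/mL) in HBSS, with compounds for 15 min, then 250 uM DTT for 30 min, room temperature, dark. Fluorescence 525/598 nm read; normalized to DMSO and 10 uM DA3003; Hill fit.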

Row | Compound | Potency | redox activity (% of DA3003)
1 | C=C1CC2C3(C)C(O)CC(=O)C(C)(C)C3C(OC(C)=O)C(OC(C)=O)C2(C)C2C(=O)OC(C)(C(=O)OC)C(=O)C12C (stereo not drawn) | inactive | 
2 | C=C1CC2(C(=O)O)CC1CCC2C1(C)CCCC2(C)C(=O)OC(O)C21 (stereo not drawn) | inactive | 
3 | CNC(=O)O[C@H]1COc2ccc(N3CCN(C4COC4)CC3)cc2[C@@H]1NC(=O)c1ccc(F)cc1 | inactive | 
4 | C=CC(C)(C)O[C@@H]1O[C@H](CO[C@@H]2OC[C@](O)(CO)[C@H]2O)[C@@H](O)[C@H](O)[C@H]1O | inactive | 
5 | C=C[C@@]1(C)CC(=O)C2[C@](C)(O1)[C@@H](OC(C)=O)[C@@H](O)[C@H]1C(C)(C)CCC[C@]21C (stereo partly drawn) |  | 11% [at 11.5 µM] (inactive)
6 | CC(/C=C/C1(O)C(C)CC(O)CC1(C)C)OC1OC(CO)C(O)C(O)C1O (stereo not drawn) | inactive | 
7 | C=C1CCC[C@]2(C)C[C@]3(O)OC(=O)C(C)=C3C[C@@H]12 | inactive | 
8 | CN(C)C/C=C/C(=O)Nc1ccc(C(=O)Nc2cccc(Nc3ncc(Cl)c(-c4c[nH]c5ccccc45)n3)c2)cc1 | inactive | 
9 | CCC(=O)N[C@@H]1Cc2ccccc2[C@H](c2ccccc2)C1 | inactive | 
10 | O=C(/C=C/c1ccc(O)c(O)c1)OCc1ccccc1O[C@@H]1O[C@H](CO)[C@@H](O)[C@H](O)[C@H]1O | inactive | 
11 | O=C1Nc2ccc(O)cc2O[C@H]1O[C@@H]1O[C@H](CO)[C@@H](O)[C@H](O)[C@H]1O | inactive | 
12 | C=Cc1cc(O)cc2nc(-c3ccc(O)c(F)c3)oc12 | inactive | 
13 | C=C1C[C@@]23CC[C@@H]4[C@](C)(C(=O)O)CCC[C@@]4(C)C2=CC[C@H]1C3 | inactive | 
